Experimental data from paper PMC13541613, “GHT-SELEX demonstrates unexpectedly high intrinsic sequence specificity and complex DNA binding of many human transcription factors”.

Legend:
Experiment in all cases: HT-SELEX; 20 mM HEPES pH 7, 140 mM KCl, 5 mM NaCl, 1 mM K2HPO4, 2 mM MgSO4, 100 uM EGTA, ZnSO4, 0.1% Tween20; room temperature, 1 h; high values mean tight binding
Conditions in all cases: protein: ivt; tags: eGFP (N-terminal); dsDNA, one strand shown
ZNF721 full-length = ZNF721 full-length (Homo sapiens, UniProt Q8TF20-2 1-923)
Method in brief: (§1)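 The binding signal is a relative k-mer count in selected reads, and higher values mean tighter binding. To obtain these reads, bead-bound tagged transcription factor (full-length or DNA-binding-domain fragment, produced in HEK293 lysate or cell-free extract) was mixed with a randomized 40-base DNA library for 1 h at room temperature in low-stringency HEPES/KCl buffer with Tween20. Bound DNA was recovered by washing and heat elution, PCR-amplified through successive cycles and sequenced on Illumina (~3 million 60 bp reads per sample).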

ZNF721 DBD1 = ZNF721 DBD1 (Homo sapiens, UniProt Q8TF20-2 29-461)
Method in brief: as §1

ZNF721 DBD2 = ZNF721 DBD2 (Homo sapiens, UniProt Q8TF20-2 395-923)
Method in brief: as §1

Chain of ZNF721 full-length (Q8TF20 other isoform, or with tags, fused parts or gaps): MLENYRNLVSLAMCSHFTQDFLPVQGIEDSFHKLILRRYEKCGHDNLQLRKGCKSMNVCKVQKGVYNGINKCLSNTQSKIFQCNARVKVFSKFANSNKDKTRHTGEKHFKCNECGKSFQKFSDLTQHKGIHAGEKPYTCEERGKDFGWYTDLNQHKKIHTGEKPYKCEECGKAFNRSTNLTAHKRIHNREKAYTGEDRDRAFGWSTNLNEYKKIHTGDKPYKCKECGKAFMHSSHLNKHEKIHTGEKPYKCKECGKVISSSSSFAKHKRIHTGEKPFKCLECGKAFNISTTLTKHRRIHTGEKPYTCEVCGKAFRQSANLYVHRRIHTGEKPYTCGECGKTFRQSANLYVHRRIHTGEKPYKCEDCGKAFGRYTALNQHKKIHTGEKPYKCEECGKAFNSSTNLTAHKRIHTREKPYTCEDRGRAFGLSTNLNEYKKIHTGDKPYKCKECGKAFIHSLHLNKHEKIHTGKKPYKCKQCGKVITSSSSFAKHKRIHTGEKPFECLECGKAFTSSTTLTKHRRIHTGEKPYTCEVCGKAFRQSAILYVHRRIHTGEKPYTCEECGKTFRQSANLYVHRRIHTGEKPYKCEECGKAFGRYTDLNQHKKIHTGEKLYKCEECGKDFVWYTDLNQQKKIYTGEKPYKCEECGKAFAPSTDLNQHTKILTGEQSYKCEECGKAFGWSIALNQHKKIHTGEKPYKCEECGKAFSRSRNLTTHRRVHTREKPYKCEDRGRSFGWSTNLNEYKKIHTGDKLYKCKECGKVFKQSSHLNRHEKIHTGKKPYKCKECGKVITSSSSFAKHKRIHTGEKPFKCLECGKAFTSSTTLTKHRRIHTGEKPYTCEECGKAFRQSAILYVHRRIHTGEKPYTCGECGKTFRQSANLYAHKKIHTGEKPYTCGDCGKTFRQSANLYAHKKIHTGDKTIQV
Chain of ZNF721 DBD1 (Q8TF20 17-449): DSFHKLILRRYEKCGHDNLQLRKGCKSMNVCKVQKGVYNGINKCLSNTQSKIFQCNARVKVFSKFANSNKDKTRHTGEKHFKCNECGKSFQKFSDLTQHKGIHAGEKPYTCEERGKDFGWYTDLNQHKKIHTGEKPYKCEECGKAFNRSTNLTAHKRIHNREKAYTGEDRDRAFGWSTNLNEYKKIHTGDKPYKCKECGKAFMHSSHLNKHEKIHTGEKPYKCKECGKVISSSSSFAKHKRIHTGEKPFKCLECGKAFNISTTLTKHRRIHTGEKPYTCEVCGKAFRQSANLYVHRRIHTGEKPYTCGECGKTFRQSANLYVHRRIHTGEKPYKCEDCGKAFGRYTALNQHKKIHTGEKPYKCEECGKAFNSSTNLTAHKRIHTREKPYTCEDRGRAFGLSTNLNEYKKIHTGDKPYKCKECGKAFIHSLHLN
Chain of ZNF721 DBD2 (Q8TF20 383-911): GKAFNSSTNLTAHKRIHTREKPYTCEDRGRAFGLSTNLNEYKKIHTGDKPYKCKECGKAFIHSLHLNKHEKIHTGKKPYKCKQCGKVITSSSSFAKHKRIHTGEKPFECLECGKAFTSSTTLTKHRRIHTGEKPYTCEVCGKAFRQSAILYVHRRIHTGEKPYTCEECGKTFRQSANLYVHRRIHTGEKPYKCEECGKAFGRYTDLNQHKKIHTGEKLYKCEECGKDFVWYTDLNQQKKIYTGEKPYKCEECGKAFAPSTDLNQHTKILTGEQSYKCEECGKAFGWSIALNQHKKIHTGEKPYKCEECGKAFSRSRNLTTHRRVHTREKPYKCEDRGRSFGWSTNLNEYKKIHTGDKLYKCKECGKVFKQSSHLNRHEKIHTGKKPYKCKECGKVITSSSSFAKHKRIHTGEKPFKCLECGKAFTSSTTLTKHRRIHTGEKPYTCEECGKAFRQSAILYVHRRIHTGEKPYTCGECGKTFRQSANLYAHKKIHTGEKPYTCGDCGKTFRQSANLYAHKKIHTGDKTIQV

Sequence	binding signal (ZNF721 full-length) [relative 10-mer count]	binding signal (ZNF721 DBD1) [relative 10-mer count]	binding signal (ZNF721 DBD2) [relative 10-mer count]
ACCCGCCCCC	0.153	0.005	–
AGTATGAAGC	0.167	0.232	–
ACTTCATACC	0.377	0.502	–
CCCCTGCCCC	0.217	0.00734	–
AAGCTATACC	0.227	0.155	–
ATGTATGAAG	0.263	0.279	–
ACCGCCCCAC	0.103	0.0033	0.00252
CCCCCAGCCC	0.146	0.00587	0.00252
CCACGCCCCC	0.187	0.00605	0.0024
CCACCCAGCC	0.102	0.00294	0.00264
CATCCCCACC	0.126	0.0072	0.0188
CTCCCCTCCC	0.135	0.00693	0.00455
CACCCCCACC	0.308	0.0129	0.0102
ACCCACCACC	0.214	0.0104	0.00791
ACCCACCCCA	0.167	0.00798	0.00515
CACCCTACCC	0.107	0.00408	0.00491
ACCCACCCCC	0.265	0.0111	0.00252
GCTTTTTTCA	0.21	0.076	0.0334
CCCCACCCTC	0.21	0.00986	0.00599
CCCCCCGTCC	0.134	0.00491	0.00288
CCACCCCATC	0.11	0.00509	0.00791
CTAAAAAAAA	0.107	0.0111	0.0533
AGCAGTACCA	0.118	0.0341	0.0533
GCCCCCGCCC	0.146	0.00527	0.00132
CCCCCAACCC	0.233	0.00775	0.00168

Sequence	binding signal (ZNF721 full-length) [relative 10-mer count]	binding signal (ZNF721 DBD1) [relative 10-mer count]	binding signal (ZNF721 DBD2) [relative 10-mer count]
CACCCTCCAC	0.106	0.0056	0.00587
AAAAAAAGCT	0.472	0.169	0.00923
CAACCCCACC	0.149	0.00454	0.00384
CCACCACACC	0.148	0.00537	0.00587
CGCCACCCCA	0.135	0.00358	0.00192
CACCACCCCG	0.135	0.00518	0.00312
GCCCCCCTCC	0.128	0.00527	0.00264
CCAACCCCAC	0.128	0.00482	0.00288
CCACCCTCCC	0.246	0.0111	0.00467
AAAAAGCTGC	0.229	0.0954	0.00372
CCCCCCACCA	0.231	0.00904	0.00863
ACCCCGCCCC	0.188	0.00569	0.00192
CACCCCGCCA	0.108	0.00404	0.00455
AAAAAAGAGT	0.101	0.00665	0.0674
CCCGTCCCCC	0.187	0.00771	0.0018
GGGGTGGGGA	0.194	0.0094	0.00264
AGAAAAAACA	0.12	0.00211	0.0902
ACCTCCCCCC	0.151	0.00578	0.00216
CCACCGCCCA	0.131	0.00477	0.00575
CCCCCGCGCC	0.116	0.00381	0.00336
ACAGCGTACC	0.193	0.00115	0.259
CACCGCCCCA	0.107	0.00404	0.0024
ACCCCCTCCC	0.158	0.00807	0.00503
CACCCACACC	0.127	0.0061	0.00395
CAACCCACCC	0.171	0.00532	0.00623

Sequence	binding signal (ZNF721 full-length) [relative 10-mer count]	binding signal (ZNF721 DBD1) [relative 10-mer count]	binding signal (ZNF721 DBD2) [relative 10-mer count]
CCACCGCCCC	0.256	0.0117	0.00455
CCCCCCCCAA	0.109	0.00316	0.00288
CACCACCACC	0.19	0.0072	0.0109
ACCCACACCC	0.108	0.00527	0.00527
ACCACCCTCC	0.124	0.00523	0.00324
ACCCCACCAC	0.199	0.00738	0.00407
CCCCGCCCGC	0.115	0.00417	0.0018
CTCCCCACCC	0.198	0.00936	0.00395
CCCCCATCCC	0.173	0.00638	0.00384
AAAGGCATAC	0.129	0.00142	0.123
CGTCCCCACC	0.115	0.00541	0.00467
GCATACCCAC	0.132	0.00899	0.154
CCTCCCCACC	0.255	0.0111	0.00791
CCGCCTCCCC	0.155	0.00798	0.00204
CCCGCCCACC	0.259	0.0105	0.0024
CACCCCCGCC	0.193	0.00683	0.00288
CCTCCCCCAC	0.216	0.01	0.00767
ACCCCCCCCC	0.143	0.00362	0.0018
AGCTATACCA	0.14	0.0816	0.003
ACAAAAAAGC	0.187	0.0198	0.0647
CCTACCACCC	0.111	0.00619	0.0101
CGCCCACCCA	0.147	0.00449	0.00216
CCCCCCGCCC	0.28	0.0116	0.00336
AGCGTATCCA	0.221	0.0368	0.31
AGGTGGGGTG	0.114	0.00532	0.00288
